Among the data in paper PMC7862700, “An all-to-all approach to the identification of sequence-specific readers for epigenetic DNA modifications on cytosine” are binding signal values, retold here.

What all share (test): DAPPL (digital affinity profiling via proximity ligation, sequencing); 10 mM Tris-HCl pH 7.5, 50 mM NaCl, 1 mM DTT, 4% glycerol, room temperature, 30 min; GST-TFs on glutathione beads, 16-mer random dsDNA library, 0.1% formaldehyde crosslink after washing; high values mean tight binding
The target of assay [1] is T1, FEV (Homo sapiens, UniProt Q99581 1-238).
T1 sequence: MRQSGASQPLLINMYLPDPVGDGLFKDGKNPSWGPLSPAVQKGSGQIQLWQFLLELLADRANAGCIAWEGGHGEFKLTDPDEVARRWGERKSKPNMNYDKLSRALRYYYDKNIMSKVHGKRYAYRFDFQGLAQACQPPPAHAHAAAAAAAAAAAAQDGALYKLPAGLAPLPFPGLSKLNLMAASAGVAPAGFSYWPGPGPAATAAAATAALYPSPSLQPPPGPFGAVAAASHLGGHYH
The following applies: protein: recombinant; tags: N-terminal GST; dsDNA, one strand shown. A digest of the protocol: (§1)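 Human transcription factors fused to GST were expressed in yeast, captured on glutathione beads, given DNA barcodes and pooled with a GST-only negative control. Pools were incubated with 200 nmole of a 16-mer random double-stranded DNA library in Tris/NaCl/DTT/glycerol buffer at room temperature for 30 min. They were then washed, crosslinked with 0.1% formaldehyde, proximity-ligated (BsaI/T4 ligase, 1 h, 37 °C), PCR-amplified and sequenced on an Illumina NextSeq500. Binding signal is each 6-mer's read frequency for a factor divided by its frequency for the GST control.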

Assay [2] has as its target ETV5 (Homo sapiens, UniProt P41161 1-510). As to conditions: protein: recombinant; tags: N-terminal GST; dsDNA, one strand shown. A digest of the protocol: as §1
Assay [3] concerns the target HSF1 (Homo sapiens, UniProt Q00613 1-529). As to conditions: protein: recombinant; tags: N-terminal GST; chain copies: 3; dsDNA, one strand shown. A digest of the protocol:
as §1

In assay [4] the target is T2, SPIC (Homo sapiens, UniProt Q8N5J4 1-248).
T2 sequence: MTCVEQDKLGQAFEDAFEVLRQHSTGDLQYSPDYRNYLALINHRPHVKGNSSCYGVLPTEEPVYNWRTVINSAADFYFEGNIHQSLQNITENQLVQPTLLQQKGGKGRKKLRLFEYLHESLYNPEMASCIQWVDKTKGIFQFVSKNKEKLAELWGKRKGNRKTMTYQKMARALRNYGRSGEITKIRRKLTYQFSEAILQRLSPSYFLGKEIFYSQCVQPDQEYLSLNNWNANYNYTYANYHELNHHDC
As to conditions: protein: recombinant; tags: N-terminal GST; dsDNA, one strand shown. A digest of the protocol: as §1

Assay [5] has as its target ELF4 (Homo sapiens, UniProt Q99607 1-663). As to conditions: protein: recombinant; tags: N-terminal GST; dsDNA, one strand shown. A digest of the protocol: as §1
Assay [6] deals with T3, ELK4 (Homo sapiens, UniProt P28324-2 1-405).
T3 sequence: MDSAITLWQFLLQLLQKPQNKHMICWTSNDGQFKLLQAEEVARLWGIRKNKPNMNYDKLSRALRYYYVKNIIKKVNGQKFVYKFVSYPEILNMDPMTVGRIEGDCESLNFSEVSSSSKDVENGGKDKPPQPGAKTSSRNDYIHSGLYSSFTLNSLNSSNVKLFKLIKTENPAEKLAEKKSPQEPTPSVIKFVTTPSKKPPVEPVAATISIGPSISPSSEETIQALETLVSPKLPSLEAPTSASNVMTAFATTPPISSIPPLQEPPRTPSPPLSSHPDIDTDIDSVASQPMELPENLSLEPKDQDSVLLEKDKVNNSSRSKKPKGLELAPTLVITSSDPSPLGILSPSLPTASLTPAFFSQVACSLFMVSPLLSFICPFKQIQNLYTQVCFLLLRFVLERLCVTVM
As to conditions: protein: recombinant; tags: N-terminal GST; dsDNA, one strand shown. The gist of the method: as §1

Assay [7] deals with T4, ETV2 (Homo sapiens, UniProt O00321 1-342).
T4 sequence: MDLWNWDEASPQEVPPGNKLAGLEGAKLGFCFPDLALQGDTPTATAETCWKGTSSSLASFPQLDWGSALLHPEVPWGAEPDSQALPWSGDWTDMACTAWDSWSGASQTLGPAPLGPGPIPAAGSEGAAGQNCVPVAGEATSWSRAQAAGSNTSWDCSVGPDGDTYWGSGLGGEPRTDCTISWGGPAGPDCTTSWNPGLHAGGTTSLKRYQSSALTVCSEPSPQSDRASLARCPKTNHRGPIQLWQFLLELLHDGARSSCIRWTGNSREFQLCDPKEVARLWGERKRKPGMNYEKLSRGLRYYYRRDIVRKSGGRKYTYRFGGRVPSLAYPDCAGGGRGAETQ
The following applies: protein: recombinant; tags: N-terminal GST; dsDNA, one strand shown. The gist of the method:
as §1

Assay [8] addresses T5, ELF3 (Homo sapiens, UniProt P78545 1-371).
T5 sequence: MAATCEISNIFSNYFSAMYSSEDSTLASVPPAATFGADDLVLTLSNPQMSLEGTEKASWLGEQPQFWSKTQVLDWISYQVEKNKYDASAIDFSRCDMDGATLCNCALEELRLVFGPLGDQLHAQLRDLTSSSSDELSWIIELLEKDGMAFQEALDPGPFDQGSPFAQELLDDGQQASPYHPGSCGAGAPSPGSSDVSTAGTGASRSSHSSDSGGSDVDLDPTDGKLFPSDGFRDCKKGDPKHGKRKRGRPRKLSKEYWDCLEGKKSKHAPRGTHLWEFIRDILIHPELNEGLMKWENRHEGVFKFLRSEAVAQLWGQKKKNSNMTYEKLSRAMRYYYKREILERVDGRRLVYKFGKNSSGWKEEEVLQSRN
The following applies: protein: recombinant; tags: N-terminal GST; dsDNA, one strand shown. The gist of the method:
as §1

Assay [9] addresses CRX (Homo sapiens, UniProt O43186 1-299). As to conditions: protein: recombinant; tags: N-terminal GST; dsDNA, one strand shown. The gist of the method: as §1
Assay [10] addresses ETV1 (Homo sapiens, UniProt P50549 1-477). As to conditions: protein: recombinant; tags: N-terminal GST; dsDNA, one strand shown. A digest of the protocol:
as §1

ELF4, sequence (Q99607 whole entry): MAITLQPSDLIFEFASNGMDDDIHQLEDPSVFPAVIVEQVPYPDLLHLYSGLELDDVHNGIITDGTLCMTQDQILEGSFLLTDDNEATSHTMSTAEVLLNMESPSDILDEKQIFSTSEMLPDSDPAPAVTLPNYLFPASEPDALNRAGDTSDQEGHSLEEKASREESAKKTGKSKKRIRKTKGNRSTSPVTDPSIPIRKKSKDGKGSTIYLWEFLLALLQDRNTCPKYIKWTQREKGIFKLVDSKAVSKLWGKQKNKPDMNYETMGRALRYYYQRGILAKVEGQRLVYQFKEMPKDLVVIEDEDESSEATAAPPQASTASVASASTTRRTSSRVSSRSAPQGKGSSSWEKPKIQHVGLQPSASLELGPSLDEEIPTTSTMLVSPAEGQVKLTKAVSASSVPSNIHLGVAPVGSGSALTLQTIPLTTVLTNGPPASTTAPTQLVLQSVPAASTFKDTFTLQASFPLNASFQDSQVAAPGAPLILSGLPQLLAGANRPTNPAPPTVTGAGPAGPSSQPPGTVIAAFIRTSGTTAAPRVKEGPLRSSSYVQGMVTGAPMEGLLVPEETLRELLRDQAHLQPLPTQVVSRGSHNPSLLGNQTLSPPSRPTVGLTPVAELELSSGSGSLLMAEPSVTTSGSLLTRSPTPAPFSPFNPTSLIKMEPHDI
HSF1, sequence (Q00613 whole entry): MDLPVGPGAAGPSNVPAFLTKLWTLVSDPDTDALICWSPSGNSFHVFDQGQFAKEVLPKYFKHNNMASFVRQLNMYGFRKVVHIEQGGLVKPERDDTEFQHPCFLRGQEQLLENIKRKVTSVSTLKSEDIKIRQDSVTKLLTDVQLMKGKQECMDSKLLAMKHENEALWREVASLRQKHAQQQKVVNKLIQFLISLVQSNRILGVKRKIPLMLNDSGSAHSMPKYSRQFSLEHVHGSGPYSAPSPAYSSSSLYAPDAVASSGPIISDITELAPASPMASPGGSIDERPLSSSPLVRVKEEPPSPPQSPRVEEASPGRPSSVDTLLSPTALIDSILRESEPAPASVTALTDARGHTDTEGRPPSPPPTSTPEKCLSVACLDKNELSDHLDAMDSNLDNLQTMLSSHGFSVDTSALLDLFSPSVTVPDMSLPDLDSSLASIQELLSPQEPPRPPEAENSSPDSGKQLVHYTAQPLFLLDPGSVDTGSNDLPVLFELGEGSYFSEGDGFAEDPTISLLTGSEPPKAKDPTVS
CRX, sequence (O43186 whole entry): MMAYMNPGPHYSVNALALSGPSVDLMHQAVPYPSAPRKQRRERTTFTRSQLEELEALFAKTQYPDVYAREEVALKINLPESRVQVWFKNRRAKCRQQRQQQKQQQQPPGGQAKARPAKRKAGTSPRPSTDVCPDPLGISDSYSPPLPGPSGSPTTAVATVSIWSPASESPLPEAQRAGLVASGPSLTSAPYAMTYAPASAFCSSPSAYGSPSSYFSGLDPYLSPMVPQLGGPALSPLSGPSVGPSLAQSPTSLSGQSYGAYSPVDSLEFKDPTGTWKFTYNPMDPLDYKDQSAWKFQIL
ETV5, sequence (P41161 whole entry): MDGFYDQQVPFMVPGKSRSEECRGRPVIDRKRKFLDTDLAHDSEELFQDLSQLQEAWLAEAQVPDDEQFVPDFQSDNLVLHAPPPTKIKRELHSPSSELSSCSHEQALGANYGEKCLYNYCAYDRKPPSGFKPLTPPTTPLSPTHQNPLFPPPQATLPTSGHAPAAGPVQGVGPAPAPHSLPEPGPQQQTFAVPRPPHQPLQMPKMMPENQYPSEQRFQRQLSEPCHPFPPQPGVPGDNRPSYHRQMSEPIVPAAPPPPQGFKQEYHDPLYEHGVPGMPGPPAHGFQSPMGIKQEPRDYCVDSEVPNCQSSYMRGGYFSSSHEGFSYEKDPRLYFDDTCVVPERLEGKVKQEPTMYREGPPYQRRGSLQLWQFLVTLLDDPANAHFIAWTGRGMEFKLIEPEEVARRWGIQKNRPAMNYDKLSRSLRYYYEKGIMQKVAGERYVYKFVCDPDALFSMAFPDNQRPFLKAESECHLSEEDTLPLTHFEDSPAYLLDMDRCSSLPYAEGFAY
ETV1, sequence (P50549 whole entry): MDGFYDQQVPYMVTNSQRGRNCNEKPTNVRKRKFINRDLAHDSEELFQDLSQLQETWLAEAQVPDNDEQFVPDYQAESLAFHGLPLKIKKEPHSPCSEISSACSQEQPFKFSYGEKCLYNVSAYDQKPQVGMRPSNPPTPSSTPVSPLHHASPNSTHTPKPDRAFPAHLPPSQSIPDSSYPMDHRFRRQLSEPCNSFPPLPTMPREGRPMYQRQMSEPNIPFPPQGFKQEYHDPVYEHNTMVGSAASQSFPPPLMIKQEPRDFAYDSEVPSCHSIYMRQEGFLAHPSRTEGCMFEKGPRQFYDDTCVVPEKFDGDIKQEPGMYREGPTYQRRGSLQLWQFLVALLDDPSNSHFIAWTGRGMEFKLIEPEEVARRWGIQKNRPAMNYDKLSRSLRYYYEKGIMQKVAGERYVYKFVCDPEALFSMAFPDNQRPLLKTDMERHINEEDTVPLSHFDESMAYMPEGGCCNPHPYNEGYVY

On to TCCTGA, for which the binding signal in [1] was 1.31 fold enrichment (6-mer frequency, TF over GST control); in [2] it was 1.53 fold enrichment (6-mer frequency, TF over GST control); in assay [3], 1.57 fold enrichment (6-mer frequency, TF over GST control); in [4] it was 1.32 fold enrichment (6-mer frequency, TF over GST control); in assay [5], 1.39 fold enrichment (6-mer frequency, TF over GST control); in assay [6] it was 1.29 fold enrichment (6-mer frequency, TF over GST control). Also, the binding signal in assay [7] was 1.66 fold enrichment (6-mer frequency, TF over GST control); in assay [8], 1.39 fold enrichment (6-mer frequency, TF over GST control); in [9], 1.25 fold enrichment (6-mer frequency, TF over GST control); in assay [10], 1.49 fold enrichment (6-mer frequency, TF over GST control).
In the case of GTTCGA, the binding signal is 1.02 fold enrichment (6-mer frequency, TF over GST control) in [1]; 1.07 fold enrichment (6-mer frequency, TF over GST control) in assay [2]; 1.9 fold enrichment (6-mer frequency, TF over GST control) in assay [3]; 1.15 fold enrichment (6-mer frequency, TF over GST control) in assay [4]; 1.12 fold enrichment (6-mer frequency, TF over GST control) in [5]; 1.07 fold enrichment (6-mer frequency, TF over GST control) in [6]. Also, the binding signal was 1 fold enrichment (6-mer frequency, TF over GST control) in [7]; 1.13 fold enrichment (6-mer frequency, TF over GST control) in assay [8]; 1.11 fold enrichment (6-mer frequency, TF over GST control) in assay [9]; 1.08 fold enrichment (6-mer frequency, TF over GST control) in assay [10].
As for TGCTCA, the binding signal in assay [1] was 1.39 fold enrichment (6-mer frequency, TF over GST control); in assay [2], 1.4 fold enrichment (6-mer frequency, TF over GST control); in [3], 1.12 fold enrichment (6-mer frequency, TF over GST control); in assay [4] it was 1.65 fold enrichment (6-mer frequency, TF over GST control); in assay [5] it was 1.28 fold enrichment (6-mer frequency, TF over GST control); in assay [6], 1.24 fold enrichment (6-mer frequency, TF over GST control). The binding signal is 1.42 fold enrichment (6-mer frequency, TF over GST control) in assay [7]; 1.31 fold enrichment (6-mer frequency, TF over GST control) in [8]; 1.28 fold enrichment (6-mer frequency, TF over GST control) in [9]; 1.34 fold enrichment (6-mer frequency, TF over GST control) in assay [10].
Consider ATGATT, for which the binding signal in [1] was 1.15 fold enrichment (6-mer frequency, TF over GST control); in assay [2], 1.18 fold enrichment (6-mer frequency, TF over GST control); in assay [3], 1.33 fold enrichment (6-mer frequency, TF over GST control); in assay [4], 1.17 fold enrichment (6-mer frequency, TF over GST control); in assay [5], 1.12 fold enrichment (6-mer frequency, TF over GST control); in assay [6], 1.21 fold enrichment (6-mer frequency, TF over GST control). Further, the binding signal is 1.26 fold enrichment (6-mer frequency, TF over GST control) in assay [7]; 1.12 fold enrichment (6-mer frequency, TF over GST control) in assay [8]; 1.58 fold enrichment (6-mer frequency, TF over GST control) in assay [9]; 1.19 fold enrichment (6-mer frequency, TF over GST control) in assay [10].
On to GCCCCT, for which the binding signal was 1.39 fold enrichment (6-mer frequency, TF over GST control) in [1]; 1.39 fold enrichment (6-mer frequency, TF over GST control) in assay [2]; 1.13 fold enrichment (6-mer frequency, TF over GST control) in assay [3]; 1.22 fold enrichment (6-mer frequency, TF over GST control) in assay [4]; 1.4 fold enrichment (6-mer frequency, TF over GST control) in [5]; 1.37 fold enrichment (6-mer frequency, TF over GST control) in assay [6]. In addition, the binding signal in [7] was 1.28 fold enrichment (6-mer frequency, TF over GST control); in assay [8] it was 1.24 fold enrichment (6-mer frequency, TF over GST control); in [9], 1.12 fold enrichment (6-mer frequency, TF over GST control); in assay [10] it was 1.34 fold enrichment (6-mer frequency, TF over GST control).
Take AACTAT: the binding signal was 1.31 fold enrichment (6-mer frequency, TF over GST control) in [1]; 1.37 fold enrichment (6-mer frequency, TF over GST control) in assay [2]; 1.33 fold enrichment (6-mer frequency, TF over GST control) in assay [3]; 1.43 fold enrichment (6-mer frequency, TF over GST control) in [4]; 1.36 fold enrichment (6-mer frequency, TF over GST control) in assay [5]; 1.45 fold enrichment (6-mer frequency, TF over GST control) in assay [6]. Moreover, the binding signal was 1.49 fold enrichment (6-mer frequency, TF over GST control) in assay [7]; 1.26 fold enrichment (6-mer frequency, TF over GST control) in assay [8]; 1.26 fold enrichment (6-mer frequency, TF over GST control) in [9]; 1.43 fold enrichment (6-mer frequency, TF over GST control) in assay [10].
Consider AAAATT, for which the binding signal in assay [1] was 1.29 fold enrichment (6-mer frequency, TF over GST control); in assay [2], 1.4 fold enrichment (6-mer frequency, TF over GST control); in assay [3] it was 1.73 fold enrichment (6-mer frequency, TF over GST control); in [4] it was 1.2 fold enrichment (6-mer frequency, TF over GST control); in [5] it was 1.41 fold enrichment (6-mer frequency, TF over GST control); in assay [6], 1.34 fold enrichment (6-mer frequency, TF over GST control). The binding signal is 1.54 fold enrichment (6-mer frequency, TF over GST control) in [7]; 1.43 fold enrichment (6-mer frequency, TF over GST control) in [8]; 1.46 fold enrichment (6-mer frequency, TF over GST control) in assay [9]; 1.36 fold enrichment (6-mer frequency, TF over GST control) in [10].
